{"source": "PubChem BioAssay (NCATS)", "key": {"[1]": {"target": "Aldehyde dehydrogenase, mitochondrial (Homo sapiens) (UniProt P05091)", "experiment": "qHTS for Inhibitors of the Aldehyde Dehydrogenase Family (ALDH2) Primary screen (AID 2061308); also: nearly all actives have a fitted effect of over 55% in size; also: potency is read from the fitted curve at half-maximal effect", "conditions": "ALDH2 enzyme inhibition qHTS, 1536-well; series mostly up to 56 µM"}, "[2]": {"experiment": "qHTS for Inhibitors of the Aldehyde Dehydrogenase Family (ALDH1A2, ALDH1A3, ALDH2, ALDH3A1) (AID 2061307); also: nearly all actives have a fitted effect of over 50% in size; as to potency: test system not described further here; potency is read from the fitted curve at half-maximal effect", "conditions": "ALDH inhibition qHTS; series mostly up to 50.3 µM"}, "[3]": {"target": "Retinaldehyde dehydrogenase 3 (Homo sapiens) (UniProt P47895)", "experiment": "qHTS for Inhibitors of the Aldehyde Dehydrogenase Family (ALDH1A3) Primary screen (AID 2061315)", "conditions": "ALDH inhibition qHTS; series mostly up to 56 µM"}, "[4]": {"target": "Aldehyde dehydrogenase 1A1 (Homo sapiens) (UniProt P00352)", "experiment": "qHTS for Inhibitors of the Aldehyde Dehydrogenase Family (ALDH1A1) Confirmatory screens (AID 2061316); also: nearly all actives have a fitted effect of over 65% in size; also: potency is read from the fitted curve at half-maximal effect", "conditions": "ALDH inhibition qHTS; series mostly up to 47.3 µM"}, "[5]": {"target": "Retinaldehyde dehydrogenase 3 (Homo sapiens) (UniProt P47895)", "experiment": "qHTS for Inhibitors of the Aldehyde Dehydrogenase Family (ALDH1A3) Confirmatory screens (AID 2061311); also: nearly all actives have a fitted effect of over 60% in size; also: potency is read from the fitted curve at half-maximal effect", "conditions": "ALDH inhibition qHTS; series mostly up to 46 µM"}, "[6]": {"target": "Retinal dehydrogenase 2 (Homo sapiens) (UniProt O94788)", "experiment": "qHTS for Inhibitors of the Aldehyde Dehydrogenase Family (ALDH1A2) Confirmation screens (AID 2061314); also: nearly all actives have a fitted effect of over 65% in size; also: potency is read from the fitted curve at half-maximal effect", "conditions": "ALDH1A2 enzyme inhibition qHTS confirmation; series mostly up to 45.9 µM"}}, "note": "Where “and” joins values, the source holds several entries; their conditions need not be identical. Equal entries are not always repeated. Inconclusive results are not listed. Where a call stands in place of a potency, no number is given. Calls of active or inactive are those of the source. Calls follow the shape of the dose curve; as a rule, active = well fitted curve in the direction sought with a large enough effect; inconclusive = small, poorly fitted or top-dose-only effect, or another doubt; inactive = no such curve, though single readings can be large; an effect the other way counts as inactive or inconclusive.", "data": [{"compound": "Cc1ccc(S(=O)(=O)Nc2cccc3cccnc23)c([N+](=O)[O-])c1", "values": [{"measurement": "Potency", "setting": "[1]", "value": "inactive"}]}, {"compound": "CN(C)C1CCN(Cc2cc(COCc3ccccc3)c3cccnc3c2O)C1", "note": "(centres undefined)", "values": [{"measurement": "Potency", "setting": "[1]", "value": "inactive"}]}, {"compound": "CC(C)(C)c1ccc(-c2nnc(NC(=O)Nc3ccc4ccccc4c3)s2)cc1", "values": [{"measurement": "Potency", "setting": "[2]", "value": "10.1 µM (active)"}, {"measurement": "Potency", "setting": "[3]", "value": "inactive"}, {"measurement": "Potency", "setting": "[4]", "value": "11.3 µM (active)"}]}, {"compound": "O=[N+]([O-])c1ccc(S(=O)(=O)Nc2cnc3ccccc3c2)cc1", "values": [{"measurement": "Potency", "setting": "[2]", "value": "inactive"}, {"measurement": "Potency", "setting": "[3]", "value": "inactive"}, {"measurement": "Potency", "setting": "[4]", "value": "inactive"}]}, {"compound": "O=C1Nc2ccccc2/C1=C\\c1ccc([N+](=O)[O-])cc1", "values": [{"measurement": "Potency", "setting": "[1]", "value": "inactive"}, {"measurement": "Potency", "setting": "[5]", "value": "17.8 µM (active)"}, {"measurement": "Potency", "setting": "[6]", "value": "2.83 µM (active)"}, {"measurement": "Potency", "setting": "[3]", "value": "inactive"}]}, {"compound": "CN(C)c1cnc2c(O)ccc(C(=O)O)c2c1", "values": [{"measurement": "Potency", "setting": "[1]", "value": "inactive"}, {"measurement": "Potency", "setting": "[5]", "value": "8.96 µM (active)"}, {"measurement": "Potency", "setting": "[6]", "value": "5.04 µM (active)"}, {"measurement": "Potency", "setting": "[3]", "value": "inactive"}]}, {"compound": "COc1ccc(CNc2ccc(N3CCN(C(C)=O)CC3)cc2)cc1OC", "values": [{"measurement": "Potency", "setting": "[1]", "value": "inactive"}, {"measurement": "Potency", "setting": "[5]", "value": "12.7 µM (active)"}, {"measurement": "Potency", "setting": "[6]", "value": "12.7 µM (active)"}]}, {"compound": "C=C1C(=O)OC2/C=C(\\CO)CC/C=C(\\C=O)C(O)C(OC(=O)C(C)CC)C12", "note": "(centres undefined)", "values": [{"measurement": "Potency", "setting": "[1]", "value": "inactive"}]}, {"compound": "c1csc(CNc2ccc(N3CCCCC3)cc2)c1", "values": [{"measurement": "Potency", "setting": "[1]", "value": "inactive"}, {"measurement": "Potency", "setting": "[5]", "value": "20.1 µM (active)"}]}, {"compound": "CC(=O)Nc1sc2c(c1-c1ccc(N[S+](C)(=O)[O-])cc1)CCNC2", "values": [{"measurement": "Potency", "setting": "[1]", "value": "inactive"}]}, {"compound": "Cn1c2cc(Br)sc2c2cnn(Cc3c(F)cccc3Cl)c(=O)c21", "values": [{"measurement": "Potency", "setting": "[1]", "value": "inactive"}]}, {"compound": "Oc1ccc(/C=C/c2ccccc2)c2cccnc12", "values": [{"measurement": "Potency", "setting": "[1]", "value": "inactive"}, {"measurement": "Potency", "setting": "[5]", "value": "14.2 µM (active)"}]}, {"compound": "COc1cccc(-c2nc(-c3cccc(C(=O)O)c3)no2)c1", "values": [{"measurement": "Potency", "setting": "[1]", "value": "inactive"}]}, {"compound": "Cc1ccc(-c2ccc(CNc3nc(-c4ccccc4C(C)C)nc4ccsc34)cc2)cn1", "values": [{"measurement": "Potency", "setting": "[1]", "value": "inactive"}]}, {"compound": "Cc1ccc(-c2ccc(=O)n(CC(=O)NCc3ccccc3)n2)cc1", "values": [{"measurement": "Potency", "setting": "[1]", "value": "inactive"}]}, {"compound": "COc1cc(NS(=O)(=O)c2ccc(C)cc2)c2ncccc2c1", "values": [{"measurement": "Potency", "setting": "[1]", "value": "inactive"}]}, {"compound": "Cc1nnc(-c2cnn(C)c2N)n1CCCc1ccncc1", "values": [{"measurement": "Potency", "setting": "[1]", "value": "inactive"}]}, {"compound": "O=S(=O)(Nc1cccc2cccnc12)c1ccccc1O", "values": [{"measurement": "Potency", "setting": "[1]", "value": "inactive"}]}, {"compound": "CC(C)N1CCc2c(sc(NC(=O)c3ccccc3)c2-c2nc3ccccc3s2)C1", "values": [{"measurement": "Potency", "setting": "[1]", "value": "22.4 µM (active)"}, {"measurement": "Potency", "setting": "[5]", "value": "inactive"}]}, {"compound": "Cc1ccc(-c2ccc(=O)n(CC(=O)NCCc3ccncc3)n2)cc1", "values": [{"measurement": "Potency", "setting": "[1]", "value": "inactive"}]}, {"compound": "COc1cncc(NC(=O)c2cccs2)c1", "values": [{"measurement": "Potency", "setting": "[1]", "value": "inactive"}, {"measurement": "Potency", "setting": "[5]", "value": "11.3 µM (active)"}]}, {"compound": "CO[C@H]1c2cc(C(C)C)c(O)c(O)c2[C@@]23CCCC(C)(C)C2[C@@H]1OC3=O", "note": "(some centres undefined)", "values": [{"measurement": "Potency", "setting": "[1]", "value": "inactive"}, {"measurement": "Potency", "setting": "[5]", "value": "6.97 µM (active)"}, {"measurement": "Potency", "setting": "[6]", "value": "6.97 µM (active)"}]}, {"compound": "COc1cccc(Nc2ccc(N3CCN(C(C)=O)CC3)cc2)c1OC", "values": [{"measurement": "Potency", "setting": "[1]", "value": "inactive"}]}, {"compound": "O=[S+]([O-])(Nc1nccs1)c1ccc(NCc2cc(F)cc(Cl)c2O)cc1", "values": [{"measurement": "Potency", "setting": "[1]", "value": "inactive"}, {"measurement": "Potency", "setting": "[5]", "value": "inactive"}, {"measurement": "Potency", "setting": "[6]", "value": "inactive"}, {"measurement": "Potency", "setting": "[3]", "value": "inactive"}]}, {"compound": "Cc1ccc2nc3sc(C(=O)NCCc4cccnc4)cc3cc2c1", "values": [{"measurement": "Potency", "setting": "[1]", "value": "inactive"}, {"measurement": "Potency", "setting": "[5]", "value": "12.7 µM (active)"}]}, {"compound": "O=C1c2ccccc2C(=O)c2cc(S(=O)(=O)Nc3cccc4cccnc34)ccc21", "values": [{"measurement": "Potency", "setting": "[1]", "value": "inactive"}, {"measurement": "Potency", "setting": "[5]", "value": "15.9 µM (active)"}]}, {"compound": "CNC(=O)c1ccccc1Nc1cc(Nc2ccc(N3CCOCC3)cc2OC)ncc1C(F)(F)F", "values": [{"measurement": "Potency", "setting": "[1]", "value": "inactive"}, {"measurement": "Potency", "setting": "[5]", "value": "3.57 µM (active)"}]}, {"compound": "FC(F)(F)c1cc(-c2ccc(CNc3nc(-c4ccccc4C(F)(F)F)nc4ccsc34)cc2)ccn1", "values": [{"measurement": "Potency", "setting": "[1]", "value": "inactive"}]}, {"compound": "CC(=O)c1ccc(N2CCN(S(=O)(=O)c3ccc4c(c3)C(Cl)(Cl)C(=O)N4)CC2)cc1", "values": [{"measurement": "Potency", "setting": "[1]", "value": "inactive"}, {"measurement": "Potency", "setting": "[5]", "value": "2.82 µM (active) and 1.12 µM (active)"}, {"measurement": "Potency", "setting": "[6]", "value": "6.34 µM (active)"}]}, {"compound": "CC(=O)c1ccc(N2CCN(S(=O)(=O)c3cc4c(cc3Cl)NC(=O)C4)CC2)cc1", "values": [{"measurement": "Potency", "setting": "[1]", "value": "inactive"}, {"measurement": "Potency", "setting": "[5]", "value": "3.55 µM (active)"}]}, {"compound": "COc1ccc(C(=O)OC2C3C=COC(OC4OC(CO)C(O)C(O)C4O)C3C3(CO)OC23)cc1OC", "note": "(centres undefined)", "values": [{"measurement": "Potency", "setting": "[1]", "value": "inactive"}]}, {"compound": "Oc1ccc(COCc2ccc(F)cc2)c2cccnc12", "values": [{"measurement": "Potency", "setting": "[1]", "value": "inactive"}, {"measurement": "Potency", "setting": "[5]", "value": "10.1 µM (active)"}]}, {"compound": "NC(=O)C1CCN(c2ncc(-c3ccc4c(c3)OCCCO4)s2)CC1", "values": [{"measurement": "Potency", "setting": "[1]", "value": "inactive"}, {"measurement": "Potency", "setting": "[5]", "value": "inactive"}, {"measurement": "Potency", "setting": "[6]", "value": "3.57 µM (active)"}, {"measurement": "Potency", "setting": "[3]", "value": "inactive"}]}, {"compound": "O=[N+]([O-])c1ccccc1S(=O)(=O)Nc1cccc2cccnc12", "values": [{"measurement": "Potency", "setting": "[1]", "value": "inactive"}, {"measurement": "Potency", "setting": "[5]", "value": "12.7 µM (active)"}, {"measurement": "Potency", "setting": "[6]", "value": "0.712 µM (active)"}]}, {"compound": "N#Cc1cccc(CSc2nc3ncc(Br)cc3[nH]2)c1", "values": [{"measurement": "Potency", "setting": "[1]", "value": "inactive"}]}, {"compound": "C/C(=C\\c1ccc2c(c1)OCO2)C1Nc2cccc3cccc(c23)N1", "values": [{"measurement": "Potency", "setting": "[1]", "value": "inactive"}, {"measurement": "Potency", "setting": "[5]", "value": "2.83 µM (active)"}]}, {"compound": "CCC(=O)NC(c1cc(Cl)c2ccccc2c1O)C(C)C", "note": "(centres undefined)", "values": [{"measurement": "Potency", "setting": "[1]", "value": "inactive"}, {"measurement": "Potency", "setting": "[5]", "value": "12.7 µM (active)"}, {"measurement": "Potency", "setting": "[6]", "value": "28.3 µM (active)"}]}, {"compound": "COc1ccc(OC)c(NC(=O)c2ccccc2OC(C)=O)c1", "values": [{"measurement": "Potency", "setting": "[1]", "value": "inactive"}]}]}
